# Pf growth 48h: inhibits P. falciparum growth in the first generation, 48 h. AID 504832. hit rate 5.9% among 310,000. Potency, µM (highest dose often 28.7 µM), without a hit: at the highest dose activity change, negative = inhibition, usual class: inhibitors. P. falciparum luciferase growth in erythrocytes, 48 h
#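 A one-generation exposure of luciferase-tagged malaria parasites in RPMI 1640/Albumax erythrocyte culture, 37 C and 5% CO2. Inhibition is inferred from decreased luminescence after adding detection reagent.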
# Pf growth 96h: P. falciparum growth inhibition at 96 hours | P. falciparum luciferase reporter growth, 96 h | hit rate 6.9% among 320,000 | AID 504834 | Potency, µM (series often up to 28.7 µM), for the others: top-dose activity change, negative = inhibition, hits mostly inhibitors
#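 Readout is luminescence from an integrated firefly luciferase in P. falciparum. Red cells, 2% hematocrit and 0.05% parasitemia final, were cultured with compound through two parasite generations (96 hours) at 37 C, 5% CO2.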
# Vaccinia mCherry: vaccinia inhibition (mCherry reporter) | Vaccinia virus mCherry reporter infection, fluorescence | Potency, µM (titrated, usually from 36.5 µM), for inactives: at the highest dose activity change, negative = inhibition, most hits filed as inhibitors | hit rate 0.63% among 310,000 | AID 720579; calls by dose curve; tested in A549 cells; also: nearly all actives have a fitted effect of over 35% in size
# Vaccinia Venus: vaccinia inhibition (Venus reporter); Vaccinia virus Venus reporter expression, fluorescence; Potency, µM (titrated, usually from 36.5 µM), for the others: at the highest dose activity change, negative = inhibition, actives largely listed as inhibitors; hit rate 0.46% among 330,000; calls by dose curve; tested in A549 cells; also: nearly all actives have a fitted effect of over 30% in size
# AMA1 RON2 block: AMA1-RON2 (P. falciparum) interaction inhibition; AlphaScreen AMA1-biotinylated RON2 peptide binding; Potency, µM (doses to about 58.2 µM), without a hit: top-dose activity change, negative = inhibition, actives largely listed as inhibitors; hit rate 0.2% among 360,000;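 also: 0% = vehicle wells and -100% = peptide control; nearly all actives have a fitted effect of over 45% in size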
#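 AMA1 (3D7) with his tag at 25 nM final met compounds first, then biotinylated RON2 peptide at 25 nM; detection used donor plus acceptor beads, 10 µg/mL apiece, read by AlphaScreen after 30 min at room temperature.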
# The depositor's hits bear a star; i = inactive; ? = inconclusive; · = not tested or not shown; ! = not active in a repeat; [ ] = dose if it differs, or a comment. An excerpt weighted towards active compounds, which were near 8.7% of everything screened. Unless noted, calls follow the shape of the dose curve; as a rule, active = well fitted curve in the direction sought with a large enough effect; inconclusive = small, poorly fitted or top-dose-only effect, or another doubt; inactive = no such curve, though single readings can be large; an effect the other way counts as inactive or inconclusive. Unless noted, % is scaled to controls: 0 for no effect and ±100 for the full control effect; potency is read from the fitted curve at half-maximal effect.
SMILES,Pf growth 48h,Pf growth 96h,Vaccinia mCherry,Vaccinia Venus,AMA1 RON2 block
O=[N+]([O-])c1ccc(N2CCN(Cc3ccccc3)CC2)s1,-6%,24%,i,-19%,5%
O=C(NCCCN1CCCC1)c1ccc2c(c1)N(Cc1ccccc1F)C(=O)c1ccccc1S2(=O)=O,10µM*,-18%,·,·,-10%
O=C(CC(Cc1ccccc1)C(=O)O)Nc1ccccc1 (stereo not given),34%,185%,·,·,-1%
COc1ccc(N2CCN(S(=O)(=O)c3ccc(-c4cc(C(F)(F)F)on4)s3)CC2)cc1,·,·,-13%,-7%,·
CCN(CC)C(=O)c1[nH]cnc1C(=O)N[C@@H](CCCCNC(=O)OC(C)(C)C)C(=O)OC(C)(C)C,?,?,i,-14%,35%
O=C(Cc1ccc(OCCCc2ccccc2)cc1)NO,·,·,-4%,-4%,·
Fc1ccccc1COc1ccc(Br)cc1CNCc1cccnc1,13µM*,?,?,-19%,16%
CN1C(=S)N(c2ccccc2)C(=O)/C1=C/c1cccs1,-5%,-16%,-18%,-11%,-21%
O=C(NCCc1ccccc1)C(=O)c1c(-c2ccccc2)[nH]c2ccccc12,-29%,5.2µM*,-5%,-21%,-14%
CCOc1ccc(-c2nnc(SCC(=O)NCc3ccc(C)cc3)nc2-c2ccc(OCC)cc2)cc1,·,·,0%,-10%,·
N=c1c(C(=O)NCc2ccc3c(c2)OCO3)cc2c(=O)n3ccccc3nc2n1Cc1cccnc1,10µM*,3%,·,·,-7%
COc1ccc(-n2c(=O)c3ccc(C(=O)NCc4ccc(C)cc4)cc3n(CC(=O)Nc3ccc(F)cc3)c2=O)cc1,·,·,-9%,-9%,·
O=C(N=Nc1c(O)[nH]c2ccccc12)c1cccc(S(=O)(=O)N2CCCCC2)c1,9.3µM*,3.3µM*,i,-5%,1%
CC(C)Oc1ccc(CN=C(N)N=C(N)N)cc1Cl,12µM*,?,?,-4%,68%
CC(C)NC(=O)/C(=N\O)c1ccccc1,34%,46%,·,·,-3%
N#CC1=C(N)C2=C(N3CCCCC3)CCCC2C1(C#N)C#N (stereo not given),5%,12µM*,3%,5%,-5%
COc1cccc(CN(Cc2ccco2)C(c2ccc(F)cc2)c2nnnn2C(C)(C)C)c1 (stereo not given),1.7µM*,?,·,?,4%
Cc1ccc(C(=O)COC(=O)C2C3C=CC(C3)C2C(=O)OCC(=O)c2ccc(C)c(C)c2)cc1C (stereo not given),?,1.2µM*,·,·,-12%
Cc1cc(NC(=O)c2cc(C)on2)n(-c2ccccc2)n1,16%,63%,-13%,-6%,12%
O=C(COc1ccccc1F)Nc1cc(S(=O)(=O)N2CCOCC2)ccc1N1CCOCC1,12µM*,?,-3%,-8%,-12%
CC1CCN(S(=O)(=O)c2ccc3c(c2)N(CC(=O)NCc2cccnc2)C(=O)CS3)CC1,-19%,102%,·,·,1%
COc1ccc(/C=N/Nc2ccc(C(=O)O)cc2)c(OC)c1OC,-11%,?,-28%,-8%,-10%
Cc1nn(-c2ccccc2)c(C)c1C(=O)OCC(=O)N(C)c1c(N)n(Cc2ccccc2)c(=O)[nH]c1=O,?,12µM*,i,-11%,11%
CC(C)n1cnc2c(Nc3cccc(F)c3)nc(NCCO)nc21,?,?,?,?,14%
CCN(CC)C(=O)c1ccc(/C=C/c2c[nH]c3ccccc23)[n+](C)c1,0.74µM*,0.37µM*,-12%,37%,-9%
SMILES,Pf growth 48h,Pf growth 96h,Vaccinia mCherry,Vaccinia Venus,AMA1 RON2 block
CCN(CC)c1ccc(/C=N/N(c2ccccc2)c2ccccc2)c(O)c1,?,7.4µM*,-3%,14%,-27%
CCOC(=O)CC(c1ccc(N)cc1)n1c(C)ccc1C (stereo not given),?,?,i,-8%,4%
COc1cccc(CSc2nc3n(n2)C(c2cccc(F)c2)C(C(=O)Nc2ccccc2C)=C(C)N3)c1 (stereo not given),·,·,-1%,6%,·
O=C(Nc1cccc(S(=O)(=O)N2CCCCC2)c1)c1ccccc1NS(=O)(=O)c1ccc(F)cc1,12µM*,8.3µM*,?,?,-1%
CCC1CCCCN1S(=O)(=O)c1ccc(C(=O)Nc2sc3c(c2C(N)=O)CCC3)cc1 (stereo not given),·,·,-11%,-10%,·
COc1cc(C(=O)NCC(=O)N/N=C(/C)c2cccs2)cc(OC)c1OC,0%,1.7µM*,i,-6%,7%
